# Test results as given in the supplement of paper PMC8728848.
# About 410 targets per protein were measured; listed, in parts, are those with the strongest signals and a random draw of the rest.
# B1: CCL1 (Coprinopsis cinerea) (protein)
# chain: MDTQAKPPAGRYVIYNRVLSPNGEKLALTYPGYQREALTLTPLHHSANQIWILNNWDATTSSLTPETARNTQVGWGSGNVPIVLPPGNYVWTLASSAGGYIIQDGGKTVYWNAGEAVANTKVSIGGDNGLQARWIFERV
# Columns and labels:
# Test in all cases: glycan array binding signal (z-score within array); higher = stronger binding
# Conditions in all cases: glycan notation: IUPAC condensed, linker removed
# [1] = molecular target: Fuc(a1-2)Gal(b1-3)GlcNAc6S
# In short: (§1)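 The binding signal is a Z-score computed within each array. Data were drawn from 3228 arrays in the Consortium for Functional Glycomics database, restricted to those with a known protein sequence. Scores were averaged over arrays of the same protein sequence at different concentrations or buffers, and over linkers, and negative values can be taken as non-binding.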
# [2] = molecular target: Fuc(a1-2)Gal(b1-3)[Fuc(a1-4)]GlcNAc(b1-2)Man(a1-3)[Fuc(a1-2)Gal(b1-3)[Fuc(a1-4)]GlcNAc(b1-2)Man(a1-6)]Man(b1-4)GlcNAc(b1-4)GlcNAc
# In short: as §1
# [3] = molecular target: Fuc(a1-2)Gal(b1-3)[Fuc(a1-4)]GlcNAc(b1-2)Man(a1-6)[Fuc(a1-2)Gal(b1-3)[Fuc(a1-4)]GlcNAc(b1-2)Man(a1-3)]Man(b1-4)GlcNAc(b1-4)[Fuc(a1-6)]GlcNAc
# In short: as §1
# [4] = molecular target: Fuc(a1-2)Gal(b1-3)[Fuc(a1-4)]GlcNAc(b1-3)[Gal(b1-4)GlcNAc(b1-6)]Gal(b1-4)Glc
# In short: as §1
# Fuc(a1-2)Gal(b1-4)Glc = molecular target: Fuc(a1-2)Gal(b1-4)Glc
# In short: as §1
# [5] = molecular target: Fuc(a1-2)Gal(b1-4)GlcNAc(b1-3)[Fuc(a1-2)Gal(b1-4)GlcNAc(b1-6)]GalNAc
# In short: as §1
# [6] = molecular target: Fuc(a1-2)Gal(b1-4)[Fuc(a1-3)]GlcNAc(b1-3)[Neu5Ac(a2-6)Gal(b1-4)GlcNAc(b1-6)]Gal(b1-4)Glc
# In short: as §1
# [7] = molecular target: Fuc(a1-2)Gal6S(b1-4)Glc6S
# In short: as §1
# [8] = molecular target: Fuc(a1-2)[Gal(a1-3)]Gal(b1-3)GlcNAc(b1-2)Man(a1-3)[Fuc(a1-2)[Gal(a1-3)]Gal(b1-3)GlcNAc(b1-2)Man(a1-6)]Man(b1-4)GlcNAc(b1-4)GlcNAc
# In short: as §1
# [9] = molecular target: Fuc(a1-2)[Gal(a1-3)]Gal(b1-4)[Fuc(a1-3)]GlcNAc
# In short: as §1
# [10] = molecular target: Fuc(a1-2)[GalNAc(a1-3)]Gal(b1-4)GlcNAc(b1-3)Gal(b1-4)GlcNAc
# In short: as §1
# [11] = molecular target: Fuc(a1-3)[Gal(b1-4)]GlcNAc(b1-2)Man(a1-3)[Fuc(a1-3)[Gal(b1-4)]GlcNAc(b1-2)Man(a1-6)]Man(b1-4)GlcNAc(b1-4)GlcNAc
# In short: as §1
# [12] = molecular target: Fuc(a1-3)[Gal(b1-4)]GlcNAc(b1-3)Gal(b1-3)[Fuc(a1-4)]GlcNAc
# In short: as §1
# [13] = molecular target: Fuc(a1-3)[Gal(b1-4)]GlcNAc(b1-4)Gal(b1-4)[Fuc(a1-3)]GlcNAc(b1-4)Gal(b1-4)[Fuc(a1-3)]GlcNAc
# In short: as §1
# [14] = molecular target: Fuc(a1-3)[GalNAc(b1-4)]GlcNAc
# In short: as §1
# [15] = molecular target: Fuc(a1-3)[GalNAc(b1-4)]GlcNAc6S
# In short: as §1
# [16] = molecular target: Fuc(a1-3)[GalNAc3S(b1-4)]GlcNAc
# In short: as §1
# [17] = molecular target: Gal(a1-3)Gal(b1-3)[Fuc(a1-4)]GlcNAc(b1-2)Man(a1-3)[Gal(a1-3)Gal(b1-3)[Fuc(a1-4)]GlcNAc(b1-2)Man(a1-6)]Man(b1-4)GlcNAc(b1-4)GlcNAc
# In short: as §1
# Gal(a1-4)GlcNAc = molecular target: Gal(a1-4)GlcNAc
# In short: as §1
# Gal(b1-3)Gal = molecular target: Gal(b1-3)Gal
# In short: as §1
# Gal(b1-3)Gal(b1-4)GlcNAc = molecular target: Gal(b1-3)Gal(b1-4)GlcNAc
# In short: as §1
# Gal(b1-3)GalNAc = molecular target: Gal(b1-3)GalNAc
# In short: as §1
# [18] = molecular target: Gal(b1-3)GlcNAc(b1-2)Man(a1-3)[Gal(b1-3)GlcNAc(b1-2)Man(a1-6)]Man(b1-4)GlcNAc(b1-4)GlcNAc
# In short: as §1
# [19] = molecular target: Gal(b1-3)GlcNAc(b1-3)Gal(b1-4)[Fuc(a1-3)]GlcNAc(b1-6)[Gal(b1-3)GlcNAc(b1-3)]Gal(b1-4)Glc
# In short: as §1
# [20] = molecular target: Gal(b1-4)GlcNAc(b1-2)Man(a1-3)[GlcNAc(b1-2)Man(a1-6)]Man(b1-4)GlcNAc(b1-4)GlcNAc
# In short: as §1
# [21] = molecular target: Gal(b1-4)GlcNAc(b1-2)Man(a1-6)Man(b1-4)GlcNAc(b1-4)GlcNAc
# In short: as §1
# [22] = molecular target: Gal(b1-4)GlcNAc(b1-2)[Gal(b1-4)GlcNAc(b1-6)]Man(a1-6)[Gal(b1-4)GlcNAc(b1-2)Man(a1-3)]Man(b1-4)GlcNAc(b1-4)GlcNAc
# In short: as §1
# [23] = molecular target: Gal(b1-4)GlcNAc(b1-6)GalNAc
# In short: as §1
# [24] = molecular target: Gal3S(b1-3)[Fuc(a1-4)]GlcNAc
# In short: as §1
# Gal3S(b1-4)GlcNAc = molecular target: Gal3S(b1-4)GlcNAc
# In short: as §1
binder,measurement,setting,value
B1,glycan array binding signal (z-score),[1],-0.097
same,glycan array binding signal (z-score),[2],-0.006
same,glycan array binding signal (z-score),[3],-0.148
same,glycan array binding signal (z-score),[4],-0.144
same,glycan array binding signal (z-score),Fuc(a1-2)Gal(b1-4)Glc,-0.127
same,glycan array binding signal (z-score),[5],-0.025
same,glycan array binding signal (z-score),[6],-0.142
same,glycan array binding signal (z-score),[7],-0.033
same,glycan array binding signal (z-score),[8],-0.131
same,glycan array binding signal (z-score),[9],-0.138
same,glycan array binding signal (z-score),[10],-0.161
same,glycan array binding signal (z-score),[11],0.237
same,glycan array binding signal (z-score),[12],1.7
same,glycan array binding signal (z-score),[13],1.68
same,glycan array binding signal (z-score),[14],8.48
same,glycan array binding signal (z-score),[15],13.6
same,glycan array binding signal (z-score),[16],7.46
same,glycan array binding signal (z-score),[17],-0.081
same,glycan array binding signal (z-score),Gal(a1-4)GlcNAc,-0.164
same,glycan array binding signal (z-score),Gal(b1-3)Gal,-0.15
same,glycan array binding signal (z-score),Gal(b1-3)Gal(b1-4)GlcNAc,-0.151
same,glycan array binding signal (z-score),Gal(b1-3)GalNAc,-0.163
same,glycan array binding signal (z-score),[18],-0.119
same,glycan array binding signal (z-score),[19],0.276
same,glycan array binding signal (z-score),[20],-0.106
same,glycan array binding signal (z-score),[21],-0.133
same,glycan array binding signal (z-score),[22],-0.131
same,glycan array binding signal (z-score),[23],-0.142
same,glycan array binding signal (z-score),[24],-0.116
same,glycan array binding signal (z-score),Gal3S(b1-4)GlcNAc,-0.123
